# Inconclusive results are not listed. Where a call stands in place of a potency, no number is given. A number with no mark means an inactive call. Activity calls are given as the source filed them. Calls come from the whole dose curve; as a rule, active = well fitted curve in the direction sought with a large enough effect; inconclusive = small, poorly fitted or top-dose-only effect, or another doubt; inactive = no such curve, though single readings can be large; an effect the other way counts as inactive or inconclusive.
# Assays:
# [1] = system: Zika virus NS2B-NS3 protease; test: Primary screen GU AMC qHTS for Zika virus inhibitors (AID 1347154); note: nearly all actives have a fitted effect of over 70% in size
# How it was run: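 Unlinked Zika NS2B hydrophilic domain–NS3 protease complex at 25 nM in 10 mM Tris-HCl pH 8.0, 0.01% Tween 20, with an AMC peptide substrate. Fluorescence change (340/450 nm) over 15 min at room temperature, normalized to controls, fitted to 4-parameter Hill.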
# [2] = Counterscreen qHTS for small molecule stabilizers of the endoplasmic reticulum resident proteome: GLuc-NoTag assay (AID 1508627);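 note: SH-SY5Y cells given compound then 100 nM thapsigargin to empty ER calcium; series mostly up to about 76 µM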
# How it was run: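 SH-SY5Y cells stably expressing constitutively secreted GLuc without SERCaMP tag, exposed to compound for 19 hr, then to 100 nM thapsigargin for 4 hr at 37C. Medium luciferase was read by coelenterazine luminescence without lysis.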
compound,measurement,setting,value
COc1ccc(NC(=O)c2cc(OCCCN(C)C)nn2Cc2ccccc2)cc1,Potency,[1],inactive
same,Potency,[2],inactive
